Data published in the supplement of paper PMC12636033.
± gives the standard deviation of the averaged measurements. Whole data set: some 33,000 sequences, median “E-score (rank enrichment, -0.5 to 0.5)” near -0.0028, cut for the highest 2% near 0.23. What follows is part of a selection rich in the highest values, with near analogues and random picks from the rest.

System: 2Sb-muMax20 (muMax20 with two 1,3-bis(methyl)benzene Cys staples, A13C/A17C and Q88C/A92C, C-terminal Lys)
Assay: PBM 8-mer E-score (E-score (rank enrichment, -0.5 to 0.5)); higher = stronger preferential binding
Protocol: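 Protein binding microarray (universal PBM chip covering all 10-mers in fixed probe flanks) with chemically synthesized human Max(13-93) bHLH-LZ analogs (not full-length Max) bearing noncanonical residues (hArg, Tha, Aib, Nle at 65) and aromatic Cys staples. Read-out per 8-mer (and its reverse complement): E-score (rank-based enrichment, -0.5 to 0.5) and Z-score of median probe intensity.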

| Sequence | PBM 8-mer E-score |
| --- | --- |
| CGAATGCG | -0.0308 ± 0.079 |
| CCCACCCG | 0.335 ± 0.042 |
| CCATACAA | 0.115 ± 0.024 |
| GCATGCGC | 0.112 ± 0.049 |
| AGTTCGTA | -0.119 ± 0.064 |
| CAATGGGA | 0.0389 ± 0.029 |
| ATACGTAA | 0.115 ± 0.0061 |
| ATACTACG | 0.0847 ± 0.053 |
| ACACGAGG | 0.0366 ± 0.063 |
| AATCAACA | 0.308 ± 0.015 |
| AACAGAAA | 0.0674 ± 0.036 |
| GGGTGGGA | 0.314 ± 0.026 |
| CAGAGAGA | -0.0625 ± 0.011 |
| TCCCGCCA | -0.0896 ± 0.035 |
| GTATTAGA | 0.201 ± 0.063 |
| CTATATCC | 0.217 ± 0.014 |
| TATCATGA | 0.278 ± 0.02 |
| ATTGGGGC | 0.284 ± 0.0076 |
| CTATACCA | 0.214 ± 0.036 |
| GTAATTTA | 0.0825 ± 0.086 |
| ATTCGGAG | -0.0732 ± 0.026 |
| ATGGCGCG | 0.0718 ± 0.02 |
| CGGCGCAA | -0.0906 ± 0.015 |
| CAAGCATC | -0.0457 ± 0.013 |

| Sequence | PBM 8-mer E-score |
| --- | --- |
| AGCTATTA | 0.251 ± 0.019 |
| CGACGTGC | -0.0806 ± 0.038 |
| AACAATAA | 0.133 ± 0.017 |
| ATCTTACA | 0.075 ± 0.012 |
| AACCCTCC | -0.0982 ± 0.073 |
| ACCGGCGT | -0.189 ± 0.05 |
| AACCGATC | -0.0993 ± 0.0093 |
| ATTACCCG | 0.0122 ± 0.03 |
| CATTGTAG | 0.033 ± 0.059 |
| CCCCAAAG | -0.0426 ± 0.063 |
| CGGTGTAA | -0.0426 ± 0.082 |
| ATCACCCC | 0.27 ± 0.0061 |
| GAGTGGGA | -0.0417 ± 0.045 |
| ATATGATA | 0.257 ± 0.058 |
| ATATGGGA | 0.13 ± 0.017 |
| AGACCATG | -0.149 ± 0.029 |
| ACAACCAG | 0.144 ± 0.037 |
| CGAGTCAG | -0.177 ± 0.05 |
| GTAGAAAA | 0.0997 ± 0.012 |
| AGGGGATA | 0.303 ± 0.046 |
| ATTACTAC | 0.296 ± 0.011 |
| AGCCTATG | -0.168 ± 0.032 |
| AGTATAAC | -0.0733 ± 0.029 |
| AATATATC | 0.19 ± 0.013 |

| Sequence | PBM 8-mer E-score |
| --- | --- |
| ACCTCCCA | -0.0967 ± 0.065 |
| GTATTGAA | 0.0851 ± 0.057 |
| ATTGCATA | 0.228 ± 0.028 |
| AATAGGAA | -0.0166 ± 0.01 |
| GAACATGC | 0.136 ± 0.0025 |
| CTCAATTA | 0.0698 ± 0.043 |
| ACCTGCGC | -0.114 ± 0.011 |
| AGGCCGCG | -0.113 ± 0.078 |
| AAATAATG | 0.2315 ± 0.002 |
| AAAAGTAT | 0.083 ± 0.012 |
| ATAACGTC | 0.0413 ± 0.0089 |
| CCCTATTA | 0.0897 ± 0.046 |
| GCGTGGTA | 0.0782 ± 0.019 |
| AATTAGTC | 0.0882 ± 0.024 |
| GATTCGAC | -0.119 ± 0.031 |
| ATCCACAA | 0.0617 ± 0.059 |
| CACGTGGA | 0.383 ± 0.029 |
| GACCCATA | 0.23906 ± 6.4e-05 |
| ATCCCACC | 0.193 ± 0.054 |
| AATGGCGT | 0.0723 ± 0.025 |
| AACACGTC | 0.0373 ± 0.11 |
| CCCGCCTC | 0.0922 ± 0.074 |
| GATATGAA | 0.103 ± 0.013 |
| ACTTTCTA | 0.241 ± 0.012 |

| Sequence | PBM 8-mer E-score |
| --- | --- |
| TACTTCAA | 0.265 ± 0.047 |
| GAAATCCA | -0.0749 ± 0.093 |
| AGCACGTC | -0.156 ± 0.042 |
| CACCGAGG | -0.221 ± 0.014 |
| ACACGTTA | 0.08518 ± 0.00069 |
| CATGCATA | 0.177 ± 0.0083 |
| AGCAGAGG | -0.0143 ± 0.0075 |
| AGCCTCAG | -0.0843 ± 0.053 |
| CTAATTGA | 0.053 ± 0.057 |
| AAGGGCCG | -0.18 ± 0.018 |
| GGAGGTTA | 0.0654 ± 0.011 |
| ACCTAGTG | 0.109 ± 0.023 |
| AGACCCCC | -0.382 ± 0.044 |
| GCAGGAAA | 0.00101 ± 0.013 |
| AAAGCAAC | 0.0449 ± 0.04 |
| GCCGCCCC | 0.0256 ± 0.14 |
| CGTGGGGA | 0.0752 ± 0.016 |
| AACCCCAT | 0.156 ± 0.03 |
| AAAGCTGC | 0.108 ± 0.027 |
| CAGTATTA | 0.28 ± 0.02 |
| CTTGTGTA | 0.116 ± 0.033 |
| AATACGTC | 0.0547 ± 0.024 |
